Screens (PubChem BioAssay)
LmPK inhibitor: LmPK (Leishmania mexicana) enzyme inhibition | Q27686 | purified LmPK, Kinase-Glo ATP luminescence, 1 h | Potency, µM (series often up to 57.5 µM), for the others: at the highest dose activity change, negative = inhibition, hits mostly inhibitors | 0.37% of 290,000 active; further: potency means the concentration at half of the fitted maximal effect; on the % scale 0 is the no-effect control and ±100 the full control effect
Target sequence (Q27686 whole entry, looked up): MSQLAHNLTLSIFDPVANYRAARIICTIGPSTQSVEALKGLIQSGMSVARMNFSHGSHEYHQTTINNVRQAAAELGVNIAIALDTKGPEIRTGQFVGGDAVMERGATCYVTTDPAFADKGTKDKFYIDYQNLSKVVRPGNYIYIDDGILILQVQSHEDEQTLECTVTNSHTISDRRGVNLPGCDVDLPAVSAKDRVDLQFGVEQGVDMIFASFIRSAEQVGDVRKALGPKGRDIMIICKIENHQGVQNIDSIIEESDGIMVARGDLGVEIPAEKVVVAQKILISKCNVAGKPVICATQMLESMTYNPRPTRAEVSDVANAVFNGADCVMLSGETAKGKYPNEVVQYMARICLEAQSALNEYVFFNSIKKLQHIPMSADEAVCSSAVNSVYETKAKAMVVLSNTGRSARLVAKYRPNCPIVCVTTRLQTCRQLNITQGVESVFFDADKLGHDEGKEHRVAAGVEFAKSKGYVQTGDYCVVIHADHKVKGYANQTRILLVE
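ATP generated from ADP (0.1 mM) and PEP (0.5 mM) by 0.1 nM LmPK over 1 h at room temperature (pH 7.2 imidazole buffer) was detected by coupled luciferase luminescence. Values were normalized to uninhibited and no-enzyme wells.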
TbPYK inhibitor: T. brucei pyruvate kinase inhibition; AID 624173; Potency, µM (titrated, usually from 76.8 µM), for inactives: at the highest dose activity, negative = inhibition, usual class: inhibitors; 0.12% of 410,000 active; TbPYK enzyme, Kinase-Glo Plus ATP luminescence, 45 min; Q57TT1; further: potency means the concentration at half of the fitted maximal effect; on the % scale 0 is the no-effect control and ±100 the full control effect; nearly all actives have a fitted effect of over 50% in size
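Activity of T. brucei pyruvate kinase was followed by Kinase-Glo Plus luminescence after the enzyme reacted 45 min at room temperature with 130 uM ADP (final) and substrate. Test compounds were added before ADP at multiple concentrations.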
FBPA Giardia inh: Giardia lamblia aldolase inhibition | purified Giardia FBPA | 0.71% of 290,000 active | Potency, µM (top dose mostly 59.6 µM), for inactives: top-dose activity, negative = inhibition, actives largely listed as inhibitors | A8B2U2; further: potency means the concentration at half of the fitted maximal effect; on the % scale 0 is the no-effect control and ±100 the full control effect; nearly all actives have a fitted effect of over 55% in size
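40 nM FBPA preincubated 10 min at RT with compound (up to 57.5 uM final), then substrate plus GAPDH/TPI/NAD/arsenate coupling and diaphorase/resazurin added. Fluorescence read after 20 min at RT, 525/598 nm.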
RE007 growth inh: less growth of the S. pombe RE007 Vpr strain | AID 651644 | 0.21% of 360,000 active | S. pombe RE007 Vpr strain, BacTiter-Glo ATP luminescence, 24 h | Potency, µM (series often up to 92.2 µM), inactives show at the highest dose activity change, negative = less growth, usual class: inhibitors; active means well fitted falling curve with a large enough effect; inconclusive means small, poorly fitted or top-dose-only effect; inactive means no such curve, though single readings can be large or run the other way; further: potency means the concentration at half of the fitted maximal effect; on the % scale 0 is the no-effect control and ±100 the full control effect; nearly all actives have a fitted effect of over 50% in size
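Fission yeast strain RE007, carrying one chromosomally integrated HIV-1 vpr copy, was seeded at OD 0.01 in PMG+AL medium with 23 nL pinned compound. After 24 h at 30 °C and 99% humidity, viability was read by BacTiter-Glo luminescence.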
CHX counter: affects cycloheximide protein synthesis inhibition readout, counter-screen; AID 2314; max response, %; 12% of 300,000 active; cell reporter, cycloheximide protein synthesis inhibition counterscreen; in the data active means max response mostly above about 13%, no sharp cut-off; inactive means mostly below about 14%; further: read at 38.3 µM for the half of the compounds with a filed dose; 0% is about no effect
Shiga toxin inh: inhibitors of Shiga toxin in Vero cells. Vero cells, Shiga toxin protein synthesis inhibition reporter. inhibition, % at 38.7 µM. 9.2% of 290,000 active. AID 2315; in the data active means inhibition mostly above about 28%, no sharp cut-off; inactive means mostly below about 43%; further: 0% is about no effect
Numbers without * were called inactive; ? = inconclusive; . = no result shown; + = active, no number; [ ] = dose if it differs, or a comment. Many of the other results were omitted from the sample, so hits are more common in it than they were. Unless noted, the call rests on the fitted dose curve; in most records, active means well fitted curve in the direction sought with a large enough effect; inconclusive means small, poorly fitted or top-dose-only effect, or another doubt; inactive means no such curve, though single readings can be large; an effect the other way counts as inactive or inconclusive.

SMILES	LmPK inhibitor	TbPYK inhibitor	FBPA Giardia inh	RE007 growth inh	CHX counter	Shiga toxin inh
O=C(Oc1ccc(/C=N/O)cc1)c1ccccc1Cl	-12%	5%	0%	?	51*	69*
COc1ccc(N2CC(NC(=O)Cc3cccs3)CC2=O)cc1 (configuration not stated)	.	-6%	.	.	.	.
Cc1ccc(C(=O)N/C(=C/c2ccco2)C(=O)Nc2cccc(C(=O)O)c2)cc1	-6%	?	6%	-11%	22*	28
O=C(NCc1ccc(Cl)cc1)c1cnn2ccccc12	7%	7%	-6%	5%	56*	80*
CCOC(=O)C1CCCN(c2ncnc3c2cnn3-c2cccc(C)c2)C1 (configuration not stated)	0%	-1%	-1%	12%	41*	118*
COc1ccccc1-n1c(-c2ccccc2)n[nH]c1=S	-16%	6.3µM*	-8%	30%	6	3
O=C(Nc1ccc([N+](=O)[O-])cc1)c1ccccc1	-1%	1%	0%	-18%	47*	73*
O=C(Nc1ccc(NC(=O)c2ccc([N+](=O)[O-])o2)cc1Cl)c1ccco1	-6%	-6%	8%	6%	-2	-4
Cc1cc(C)c(C)c(OCC(=O)Nc2ccc(S(=O)(=O)Nc3nc(C)cc(C)n3)cc2)c1	.	2%	.	.	.	.
O=C(O)CSc1ncccn1	7%	1%	2%	-7%	-1	-6
Cc1ccc(-n2ncc(C(=O)NCCN3CCC(Cc4ccccc4)CC3)c2C2CCN(C(=O)OC(C)(C)C)CC2)cc1	.	-1%[15.4 µM]	.	.	.	.
COc1ccc(/C=C/C(=O)c2cccs2)cc1OC	.	.	-14%	.	.	.
CN(C)/C=C1\Cc2ccccc2C1=O	-4%	-6%	-15%	1%	46*	113*
NC(=O)C1CCCN(C(=O)c2ccc3oc(Cc4ccc(Cl)cc4)nc3c2)C1 (configuration not stated)	0%	-4%	.	9%	14	35
COc1cc(/C=N/NS(=O)(=O)c2ccc(C)c([N+](=O)[O-])c2)ccc1O	4%	-7%	11%	12%	36*	122*
CCN(CC)c1ccc(CNS(=O)(=O)c2cc3c(cc2C)NC(=O)CO3)cc1	.	1%[15.4 µM]	.	.	.	.
CCCCC(=O)Nc1ccccc1N1CCOCC1	-5%	-4%	1%	3%	6	-4
Cc1ccc(CNC(=O)CS(=O)(=O)c2ccccc2)cc1	4%	0%	1%	-12%	26*	44
CCC1CCCCN1C(=O)/C=C/c1ccc2c(c1)OCO2 (configuration not stated)	1%	-1%	3%	-19%	9.8*	38
O=C(COC(=O)c1cccs1)NCC1CCCCC1	-6%	-1%	-6%	4%	20*	23
Cc1ccc(O)c(CNc2cccc(C)n2)c1	-7%	-4%	9%	4%	12	24
O=C(Nc1ccc(Cc2ccncc2)cc1)c1cccc([N+](=O)[O-])c1	1%	3%	-8%	-10%	23*	-23
O=C(Oc1cccc2cccnc12)c1ccco1	3%	-9%	-4%	28µM*	-4	14
CC1=C(C(=O)Nc2cccc(Cl)c2C)C2(CCCCCC2)OC1=O	.	-1%	.	.	.	.
CCCCC1=CC2=C(OC(C)=O)C(=O)C(C)(OC(=O)c3ccco3)C(=O)C2=CO1 (configuration not stated)	.	.	-15%	.	.	.
SMILES	LmPK inhibitor	TbPYK inhibitor	FBPA Giardia inh	RE007 growth inh	CHX counter	Shiga toxin inh
O=C(Nc1cccnc1)c1cccnc1	-1%	-1%	-2%	8%	-1	3
CSCCC1COC(c2cccs2)=N1 (configuration not stated)	1%[11.5 µM]	-7%	1%	3%	39*	65*
CCc1cc2c(=O)[nH]c(N3CCCC3)nc2s1	-4%	-10%	-7%	6%	28*	+
Cc1cccc2sc(NC(=O)c3ccc(OCC4CCCO4)cc3)nc12 (configuration not stated)	-11%	3%	-5%	-8%	46*	100*
COc1ccccc1CNc1cc(-c2ccccc2)ccc1OC	0%	-6%	-7%	1%	6	-9
O=C(CSc1nc(=O)n(Cc2ccncc2)c2c1CCC2)Nc1ccc(F)cc1F	.	-5%	.	.	.	.
CC1CCCN(C(=O)CSc2c3c(nc4cc(Cl)ccc24)CCCC3)C1 (configuration not stated)	.	-1%	.	.	.	.
CC1CCCN(CCCNC(=O)c2ccc(NC(=O)C3=CSCCO3)cc2)C1 (configuration not stated)	1%	6%	.	2%	-3	10
CCON=C(CC)C1=C(O)CC(c2c(C)cc(C)cc2C)CC1=O (configuration not stated)	.	-9%[157 µM]	.	.	.	.
COc1ccccc1NC(=O)Cn1cnc2c(cnn2-c2ccccc2)c1=O	1%	2%	4%[12.9 µM]	0%	-2	-12
O=C(O)c1ccccc1C(=O)Nc1ccc(-c2csc(-c3ccccc3)n2)cc1	-3%	-7%	8%	-6%	54*	73*
Oc1ccc(-c2csc(Nc3cccc4ccccc34)n2)cc1O	-16%	-19%	?	2%	8	11
O=C(CSc1ccc2nnc(-c3ccc(Cl)cc3)n2n1)N1CCCc2ccccc21	4%	-25%	-10%	-7%	17*	24
O=S(=O)(c1cccc(C(F)(F)F)c1)N1CCN(c2nc(-c3cccs3)nc3cc(Cl)ccc23)CC1	.	.	.	.	-5	2
O=C(CCSc1nnc(-c2ccncc2)o1)Nc1ccccc1	1%	0%	9%	0%	-4	-9
CC(C)c1ccc(-n2cnn(-c3ncccc3[N+](=O)[O-])c2=O)cc1	-13%	-5%	-13%	-15%	34*	77*
O=C(NCC1CC1)Nc1cccc(Cl)c1	-2%	5%	10%	7%	25*	86*
CC(=O)Nc1ccc(S(=O)(=O)N2CCN(Cc3cccnc3)CC2)cc1	-5%	-1%	?	-5%	-3	-4
COc1ccc(Cl)cc1NC(=O)c1ccc(CN2C(=O)CCn3nc(C)cc32)cc1	.	0%	.	.	.	.
CN(C)CCNC(=O)C1CCN(c2ncnc3c2nc2n3CCCCC2)CC1	.	0%	.	.	.	.
COc1ccc(OC(=O)c2c(C)nn(-c3ccccc3)c2C)cc1	5%	1%	1%	46%	52*	70*
CN(CCN1CCOCC1)Cc1nc(-c2cccs2)no1	6%	2%	0%	8%	3	15
Cc1ccc2oc(C(=O)Nc3nnc(C)s3)c(C)c2c1	-9%	-3%	2%	-25%	17*	50
CCOC(=O)CSc1nc(-c2ccncc2)ccc1C#N	-3%	-3%	0%	7%	37*	87*
Cc1ccc(-c2cc(-c3ccc(C)o3)nc(N)c2C#N)cc1	-24%	28µM*	?	?	-2	10
O=C(CCC(=O)N1CCN(c2ccc(O)cc2)CC1)c1cccs1	-15%	-21%	-24%	-5%	30*	52*
O=c1[nH]c(=S)n(C2CC2)c(O)c1/C=N/Nc1ccccc1	2%	-9%	?	164%	24*	65*
C=CCN(C(=O)CC(NC(C)=O)c1ccccc1)c1nc(-c2ccc(S(C)(=O)=O)cc2)cs1 (configuration not stated)	1%	0%	-8%	-6%	31*	79*
CN=C(C)c1c(O)c2ccccc2oc1=O	4%	1%	0%	-14%	18*	20
CN(C)c1ccc(CNC(=O)C2CCN(C(=O)c3ccc(-n4ccc5ccccc54)s3)CC2)cc1	.	-9%	.	.	.	.
